# Measurements: the supplement of paper PMC4022240
# ± gives the standard deviation.
# T1: HaloTag-ATRX ADD domain (163-292)
# T1 chain: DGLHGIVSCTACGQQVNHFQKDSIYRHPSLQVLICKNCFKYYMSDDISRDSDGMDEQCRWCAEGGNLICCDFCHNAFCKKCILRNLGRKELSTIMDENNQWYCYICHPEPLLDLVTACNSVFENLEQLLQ
# B1: H2B 17-29 A V T K A Q K Kac D G Kac Kac R (peptide)
# chain: AVTKAQKKDGKKR
# B2: H2B 17-29 A V T K A Q K Kac D G Kac K R (peptide)
# chain: AVTKAQKKDGKKR
# B3: H2B 17-29 A V T K A Q Kac K D G Kac K R (peptide)
# chain: AVTKAQKKDGKKR
# B4: H3 1-13 A R T Kac Q T A R Kme3 S T G G (peptide)
# chain: ARTKQTARKSTGG
# B5: H2B 17-29 A V T K A Q K K D G Kac K R (peptide)
# chain: AVTKAQKKDGKKR
# How the values were obtained:
# Test in all cases: peptide microarray binding signal (635 nm), min-max normalized on array (fraction of array maximum); higher = stronger binding
# [1] = molecular target: T1, HaloTag-ATRX ADD domain (163-292)
# Experimental: (§1)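 Histone 13-mer peptides were synthesized as cellulose conjugates with a C-terminal 20-atom PEG linker and printed in triplicate on nitrocellulose. The sequence given is the unmodified backbone; PTMs (Kme1/2/3, Kac, Sph/Tph, Rme/Rme2a/Rme2s, Rcit) are listed in the label and the 'peptide modifications' condition. Slides were probed at 4 °C for 1 h with biotin-labelled (HQ)5-HaloTag reader fusions (ATRX-ADD, ING2-PHD) then streptavidin-Alexa647, or with rabbit histone antibodies then anti-rabbit Alexa647. The mean 635 nm signal of the triplicate spots was scaled 0-1 between the lowest and highest values on each array.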
# [2] = molecular target: HaloTag-ING2 PHD (mouse Ing2 200-280)
# Experimental: as §1
# [3] = molecular target: anti-H3K4me3 antibody ab8580
# Experimental: as §1
# [4] = molecular target: anti-H3K9me3 antibody ab8898
# Experimental: as §1
# [5] = peptide region: H2B 17-29, peptide modifications: H2BK24ac H2BK27ac H2BK28ac, binder concentration: 1:2,000 dilution
# [6] = peptide region: H2B 17-29, peptide modifications: H2BK24ac H2BK27ac H2BK28ac, binder concentration: 1:10,000 dilution
# [7] = peptide region: H2B 17-29, peptide modifications: H2BK24ac H2BK27ac, binder concentration: 1:2,000 dilution
# [8] = peptide region: H2B 17-29, peptide modifications: H2BK24ac H2BK27ac, binder concentration: 1:10,000 dilution
# [9] = peptide region: H2B 17-29, peptide modifications: H2BK23ac H2BK27ac, binder concentration: 1:2,000 dilution
# [10] = peptide region: H2B 17-29, peptide modifications: H2BK23ac H2BK27ac, binder concentration: 1:10,000 dilution
# [11] = peptide region: H3 1-13, peptide modifications: H3K4ac H3K9me3, binder concentration: 1:2,000 dilution
# [12] = peptide region: H3 1-13, peptide modifications: H3K4ac H3K9me3, binder concentration: 1:10,000 dilution
# [13] = peptide region: H2B 17-29, peptide modifications: H2BK27ac, binder concentration: 1:2,000 dilution
# [14] = peptide region: H2B 17-29, peptide modifications: H2BK27ac, binder concentration: 1:10,000 dilution
binder,measurement,setting,value
B1,peptide microarray binding signal,"[1]; peptide region: H2B 17-29, peptide modifications: H2BK24ac H2BK27ac H2BK28ac, binder concentration: 50 nM",0.00295 ± 3.3e-05
same,peptide microarray binding signal,"[1]; peptide region: H2B 17-29, peptide modifications: H2BK24ac H2BK27ac H2BK28ac, binder concentration: 500 nM",0.00638 ± 0.0005
same,peptide microarray binding signal,"[2]; peptide region: H2B 17-29, peptide modifications: H2BK24ac H2BK27ac H2BK28ac, binder concentration: 10 nM",0.0037 ± 7.9e-05
same,peptide microarray binding signal,"[2]; peptide region: H2B 17-29, peptide modifications: H2BK24ac H2BK27ac H2BK28ac, binder concentration: 100 nM",0.00716 ± 0.00073
same,peptide microarray binding signal,[3]; [5],0.000944 ± 5.4e-05
same,peptide microarray binding signal,[3]; [6],0.00108
same,peptide microarray binding signal,[4]; [5],0.000634 ± 9.9e-06
same,peptide microarray binding signal,[4]; [6],0.00098 ± 3e-05
B2,peptide microarray binding signal,"[1]; peptide region: H2B 17-29, peptide modifications: H2BK24ac H2BK27ac, binder concentration: 50 nM",0.00238 ± 4.6e-05
same,peptide microarray binding signal,"[1]; peptide region: H2B 17-29, peptide modifications: H2BK24ac H2BK27ac, binder concentration: 500 nM",0.0059 ± 0.00037
same,peptide microarray binding signal,"[2]; peptide region: H2B 17-29, peptide modifications: H2BK24ac H2BK27ac, binder concentration: 10 nM",0.00197 ± 4.6e-05
same,peptide microarray binding signal,"[2]; peptide region: H2B 17-29, peptide modifications: H2BK24ac H2BK27ac, binder concentration: 100 nM",0.00177 ± 6.2e-05
same,peptide microarray binding signal,[3]; [7],0.00138 ± 0.0002
same,peptide microarray binding signal,[3]; [8],0.000685 ± 7.2e-06
same,peptide microarray binding signal,[4]; [7],0.000227 ± 4.1e-06
same,peptide microarray binding signal,[4]; [8],0.000346 ± 3.8e-06
B3,peptide microarray binding signal,"[1]; peptide region: H2B 17-29, peptide modifications: H2BK23ac H2BK27ac, binder concentration: 50 nM",0.0053 ± 0.00061
same,peptide microarray binding signal,"[1]; peptide region: H2B 17-29, peptide modifications: H2BK23ac H2BK27ac, binder concentration: 500 nM",0.00781 ± 0.00049
same,peptide microarray binding signal,"[2]; peptide region: H2B 17-29, peptide modifications: H2BK23ac H2BK27ac, binder concentration: 10 nM",0.00722 ± 0.00015
same,peptide microarray binding signal,"[2]; peptide region: H2B 17-29, peptide modifications: H2BK23ac H2BK27ac, binder concentration: 100 nM",0.00751 ± 0.001
same,peptide microarray binding signal,[3]; [9],0.0021 ± 0.00039
same,peptide microarray binding signal,[3]; [10],0.000856 ± 8.9e-06
same,peptide microarray binding signal,[4]; [9],0.000604 ± 2e-05
same,peptide microarray binding signal,[4]; [10],0.000923 ± 9.6e-06
B4,peptide microarray binding signal,"[1]; peptide region: H3 1-13, peptide modifications: H3K4ac H3K9me3, binder concentration: 50 nM",0.0136 ± 0.004
same,peptide microarray binding signal,"[1]; peptide region: H3 1-13, peptide modifications: H3K4ac H3K9me3, binder concentration: 500 nM",0.0491 ± 0.024
same,peptide microarray binding signal,"[2]; peptide region: H3 1-13, peptide modifications: H3K4ac H3K9me3, binder concentration: 10 nM",0.0828 ± 0.015
same,peptide microarray binding signal,"[2]; peptide region: H3 1-13, peptide modifications: H3K4ac H3K9me3, binder concentration: 100 nM",0.0894 ± 0.0073
same,peptide microarray binding signal,[3]; [11],0.0339 ± 0.018
same,peptide microarray binding signal,[3]; [12],0.0225 ± 0.0063
same,peptide microarray binding signal,[4]; [11],0.0825 ± 0.052
same,peptide microarray binding signal,[4]; [12],0.0423 ± 0.027
B5,peptide microarray binding signal,"[1]; peptide region: H2B 17-29, peptide modifications: H2BK27ac, binder concentration: 50 nM",0.00248 ± 9e-05
same,peptide microarray binding signal,"[1]; peptide region: H2B 17-29, peptide modifications: H2BK27ac, binder concentration: 500 nM",0.00624 ± 0.00045
same,peptide microarray binding signal,"[2]; peptide region: H2B 17-29, peptide modifications: H2BK27ac, binder concentration: 10 nM",0.00185 ± 3.3e-05
same,peptide microarray binding signal,"[2]; peptide region: H2B 17-29, peptide modifications: H2BK27ac, binder concentration: 100 nM",0.00149 ± 4.1e-05
same,peptide microarray binding signal,[3]; [13],0.00126 ± 4.4e-05
same,peptide microarray binding signal,[3]; [14],0.000913 ± 1.6e-05
same,peptide microarray binding signal,[4]; [13],0.000302 ± 3.1e-06
same,peptide microarray binding signal,[4]; [14],0.000404 ± 4.4e-06
